# Results filed as inconclusive are left out. A call without a number means that no potency is given here. Calls of active or inactive are those of the source. Calls follow the shape of the dose curve; as a rule, active = well fitted activation curve with a large enough effect in the main read-out, with a control signal flat; inconclusive = small, poorly fitted or top-dose-only effect, or effect the other way, or a change in a side signal; inactive = no such curve, though single readings can be large or run the other way.
# Target: Thyrotropin receptor (Homo sapiens) (UniProt P16473)
# Test: Confirmation Concentration-Response Assay for Agonists of the Thyroid Stimulating Hormone Receptor
# Settings: HEK293 TSHR-CNG cells, membrane potential dye, cAMP; series mostly up to 25.6 µM
# Excerpt: NIH Chemical Genomics Center [NCGC] NIH Molecular Libraries Screening Centers Network [MLSCN] MLSCN Grant: 1 X01 MH080680-01 PI Name: Dr. Marvin Gershengorn, NIH NCGC Assay Overview: Thyroid Stimulating Hormone Receptor TSH is an alpha/beta heterodimeric glycoprotein hormone secreted from the anterior pituitary gland which belongs to the glycoprotein hormone family. The actions of TSH are mediated by a seven-transmembrane receptor, which upon TSH binding couples preferentially to the G-alpha (s) protein (Gs), resulting in activation of adenylate cyclase and increase in cyclic adenosine 3', 5' monophosphate (cAMP). The TSH receptor (THSR) is mainly expressed in thyroid follicular cells and regulates their growth and function. Recombinant TSH is used to activate TSHR in patients with thyroid cancer receiving thyroid hormone suppression therapy and to screen for residual tumor after surgery, but it is expensive and must be administered intramuscularly. An orally active small molecule TSHR agonist would serve as an invaluable research tool for studying TSHR pharmacology and physiology, and would have multiple advantages in therapeutic settings. However, no selective small molecule agonist of the TSH receptor exists, and no small molecule screen for TSHR agonists has ever been reported. This cell based assay utilized a cyclic nucleotide gated ion channel (CNG) as a biosensor for cAMP induction by potential TSHR agonists. TSHR cell line HEK 293 cells stably expressing the TSHR as well as a modified CNG were purchased from BD biosciences. Stimulation of cAMP production causes the CNG to open and subsequent membrane depolarization to occur. A fluorescent membrane potential dye (BD biosciences) was utilized to detect cAMP stimulation in TSHR cells. The cells were maintained in DMEM medium (Invitrogen) containing 10 % FBS (Hyclone), 100 units/ml Penicillin, 100 ug/ml Streptomycin (Invitrogen), and 250 ug/ml Geneticin (Invitrogen) and 1 ug/ml Puromycin (Invitrogen) at 37C in 5% CO2. HEK 293 cells expressing CNG but without TSHR (parental cells) were used in concert to control for compounds signaling through endogenous receptors and targets of HEK 293 cells.
# NCGC Assay Protocol Summary: High Throughput Screening. Freshly passaged cells (TSHR or parental) were dispensed into 1536-well assay plates at 4 ul/well in DMEM containing phenol red (Invitrogen), 10% FCS (Hyclone), and 100 units/ml Penicillin, 100 ug/ml Streptomycin (Invitrogen) and incubated at 37 C with 5% CO2 for 20 to 36 hrs before the robotic screening. The screen was initiated by addition of 4 ul/well membrane potential dye containing 100 uM RO 20-1724 (Sigma Aldrich), followed by 60 min incubation at room temperature to allow for dye equilibration across the cell membrane. 23 nl/well compound or control was then added to the assay plates, which were incubated for additional 30 min before reading a Envision fluorescence plate reader (Perkin Elmer) in bottom-read mode for fluorescence intensity (emission at 590 nm). Keywords: Thyroid-stimulating hormone TSH, TSHR, TSHR agonist, quantitative high throughput screening, qHTS, HTS, probe identification, CNG, cAMP, cyclic nucleotide gated ion channel PubChem
# Potency is read from the fitted curve at half-maximal effect.
# Sequence of Thyrotropin receptor (Homo sapiens) (P16473 whole entry, looked up): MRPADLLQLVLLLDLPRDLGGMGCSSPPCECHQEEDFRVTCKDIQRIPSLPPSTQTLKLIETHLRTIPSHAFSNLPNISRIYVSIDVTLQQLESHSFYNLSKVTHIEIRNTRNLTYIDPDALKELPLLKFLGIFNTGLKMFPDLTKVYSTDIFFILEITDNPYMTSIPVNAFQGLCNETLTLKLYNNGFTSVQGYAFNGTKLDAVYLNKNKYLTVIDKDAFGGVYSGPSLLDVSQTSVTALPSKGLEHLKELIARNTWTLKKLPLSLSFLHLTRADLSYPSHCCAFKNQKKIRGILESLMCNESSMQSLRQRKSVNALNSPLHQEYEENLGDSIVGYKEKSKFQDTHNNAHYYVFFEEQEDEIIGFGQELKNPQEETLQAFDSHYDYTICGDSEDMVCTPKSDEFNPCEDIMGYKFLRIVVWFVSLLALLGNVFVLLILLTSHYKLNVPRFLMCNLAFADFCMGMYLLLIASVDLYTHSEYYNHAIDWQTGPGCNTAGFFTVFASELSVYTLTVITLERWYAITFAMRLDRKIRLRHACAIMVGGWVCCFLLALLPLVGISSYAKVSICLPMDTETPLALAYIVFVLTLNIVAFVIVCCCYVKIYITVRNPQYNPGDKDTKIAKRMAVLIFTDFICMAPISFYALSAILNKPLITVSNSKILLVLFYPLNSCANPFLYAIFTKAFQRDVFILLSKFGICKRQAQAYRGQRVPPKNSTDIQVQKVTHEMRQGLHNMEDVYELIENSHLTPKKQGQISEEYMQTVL
row,SMILES,Potency
1,CN1C(=O)N(C)C2(c3ccccc3)Nn3c(s/c(=C/c4ccco4)c3=O)=NC12c1ccccc1 (stereo not given),inactive
2,CCN(c1ccccc1)S(=O)(=O)c1ccc(Oc2ccc(-n3ccnc3)cc2)nc1,inactive
3,O=C(C1COc2ccccc2O1)N1CCCC1 (stereo not given),inactive
4,Nc1cc(CN2C(=O)c3ccccc3C2=O)cc(Cl)c1O,inactive
5,CCC(C)(C)n1nnnc1CN(Cc1ccco1)Cc1cc2cc3c(cc2[nH]c1=O)OCO3,inactive
6,COC(=O)c1cc(NC2c3ccccc3C(=O)N2c2cccnc2)cc(C(=O)OC)c1 (stereo not given),12.6 µM (active)
7,COc1ccc(C2Nc3ccccc3C(=O)N2Cc2ccco2)cc1COc1ccc(NC(C)=O)cc1 (stereo not given),0.631 µM (active)
8,COC(=O)C1=C(C)OC(N)=C(C#N)C1c1c(C)nn(-c2ccccc2)c1Cl (stereo not given),7.94 µM (active)
9,CCS(=O)(=O)N1CCN(C(C)CCc2ccccc2)CC1 (stereo not given),inactive
10,Cc1ccc2nc(SCC(=O)O)nc(C)c2c1,inactive
11,O=C(COC(=O)C1c2ccccc2Oc2ccccc21)Nc1ccc2c(c1)OCO2,12.6 µM (active)
12,CCOc1ccc(N(CC(=O)NC(C)(C)C)S(=O)(=O)c2c(C)noc2C)cc1,inactive
13,CCOc1ccc(N(CC(=O)Nc2ccc(C)cc2)S(=O)(=O)c2c(C)noc2C)cc1,inactive
14,Cn1c(=O)[nH]c(=O)c2c1nc(N1CCCCCC1)n2CCCSc1nc2ccccc2o1,inactive
15,Cc1ccccc1NC(=O)CSc1nnc(-c2ccoc2C)n1CCc1ccccc1,6.31 µM (active)
16,CCCC(=O)C1=C(SCC)CC(C)(C)C(C(=O)OC)C1=O (stereo not given),inactive
17,COc1ccc(-c2cc(C(F)(F)F)nc(SCCC(=O)N3CCOCC3)n2)cc1,15.8 µM (active)
18,COc1ccc(S(=O)(=O)NCCC(=O)NCc2ccc(F)cc2)cc1,inactive
19,NC(=O)c1nsc(C(=O)N(CC(=O)NCc2ccc3c(c2)OCO3)C2CCCC2)c1N,12.6 µM (active)
20,Cc1ccccc1-c1nc(CN2CCC(C(=O)N3CCN(c4ccccn4)CC3)CC2)c(C)o1,inactive

row,SMILES,Potency
1,CC(c1ccco1)N(C(=O)c1ccc(Cl)s1)c1ccccn1 (stereo not given),7.94 µM (active)
2,CCc1ccccc1NC1=NCC(=O)N1Cc1ccc(OC)cc1,12.6 µM (active)
3,Oc1ccccc1Cn1c(-c2ccccc2O)nc2ccccc21,12.6 µM (active)
4,COc1ccc(CNc2nc(SC)n[nH]2)cc1OC,inactive
5,O=C(CN(Cc1ccc(F)cc1)S(=O)(=O)c1ccccc1)N1CCCCC1,10 µM (active)
6,Cn1cccc1Cc1nnc(SCC(N)=O)n1CCc1ccccc1,inactive
7,Cc1cnc(NC(=O)c2ccc3c(c2)C(=O)N(Cc2ccco2)C3=O)s1,inactive
8,COc1cccc(C2CC(c3ccccc3OC)n3nc(N)nc3N2)c1 (stereo not given),inactive
9,Cc1cccc(NC(=O)CSc2nnc(-c3ccccc3)n2N)c1C,inactive
10,O=S(=O)(c1ccccc1)N1CCN(C2CCN(Cc3ccccc3)CC2)CC1,inactive
11,CSc1nc(NC(C)(C)C)nc(Oc2ccc(=O)[nH]n2)n1,inactive
12,Oc1ccccc1-c1cc(C(F)(F)C(F)F)nc(-c2ccccc2)n1,7.94 µM (active)
13,Cc1cc(SCNC(=O)c2ccccc2)ncn1,inactive
14,CCOc1ccc(N(C(C)C(=O)Nc2ccc(OC)cc2)S(C)(=O)=O)cc1 (stereo not given),inactive
15,COc1cc2c(N3CCOCC3)cc(O)c(CC(=O)Nc3ccccc3)c2cc1OC,inactive
16,CCOC(=O)N1CCC(NC(=O)c2ccc(CNS(=O)(=O)c3ccc(F)cc3)cc2)CC1,inactive
17,Cc1occc1-c1nnc(SCC(=O)Nc2ccccc2)n1C(C)c1ccccc1 (stereo not given),12.6 µM (active)
18,Cc1onc(-c2ccccc2Cl)c1C(=O)Nc1ccc(-n2nncc2-c2ccco2)cc1,12.6 µM (active)
19,Cc1onc(-c2ccccc2)c1C(=O)N1CCCSC1=Nc1ccccc1,7.94 µM (active)
20,COC(=O)C1=C(C)OC(N)=C(C#N)C1C1CCCCC1 (stereo not given),6.31 µM (active)
